HEK293 tox: Cytotoxic Profiling in HEK 293 Cell Line of Diverse Libraries Using Quantitative High-Throughput Screening. hit rate 6.6% among 94,000. Potency, µM (doses to about 115 µM), most hits filed as inhibitors. HEK 293 viability, ATP luminescence (CellTiter-Glo), 48-72 h; also: nearly all actives have a fitted effect of over 60% in size
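Cells seeded first (HEK 293, 250 cells/well), then compound added by pintool. Incubation ran 48 or 72 hr at 37 degree Celsius. CellTiter-Glo was added and luminescence imaged after 10 min at room temperature.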
3T3 cytotox: Cytotoxic Profiling in NIH 3T3 Cell Line of Diverse Libraries Using Quantitative High-Throughput Screening; Potency, µM (titrated, usually from 96.7 µM), actives largely listed as inhibitors; hit rate 4.3% among 94,000; NIH 3T3 viability, CellTiter-Glo ATP luminescence, 48-72 h; also: nearly all actives have a fitted effect of over 55% in size
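Cytotoxicity was measured by CellTiter-Glo ATP luminescence after 48 or 72 h compound exposure at 37 °C. Mouse NIH 3T3 fibroblasts were seeded at 400 cells/well and dosed by 23 nL pin transfer.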
GPT2 inh: Primary qHTS assay for inhibitors of Glutamate pyruvate transaminase 2 (GPT2); Alanine aminotransferase 2 (Homo sapiens), Q8TD30; Recombinant GPT2, coupled pyruvate oxidase/HRP Amplex Red fluorescence; Potency, µM (doses to about 57.7 µM), usual class: inhibitors; hit rate 0.25% among 100,000; AID 1671188, 2021; also: nearly all actives have a fitted effect of over 60% in size
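Fluorescence read-out: pyruvate from GPT2 turnover coupled to pyruvate oxidase, HRP and Amplex Red (0.2mM ThPP, 0.2U/mL PO and HRP, 50uM Amplex final). Substrates 250uM a-KG, 2mM L-alanine; enzyme 10ng/uL; 30 min RT.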
NPR1 antag: Natriuretic polypeptide receptor (hNpr1) antagonism - Primary qHTS | Potency, µM (titrated, usually from 46.3 µM), actives largely listed as inhibitors | HEK293 hNpr1 GloSensor cGMP, ANP-stimulated luminescence | Atrial natriuretic peptide receptor 1 (Homo sapiens), P16066 | hit rate 1.6% among 76,000; calls by dose curve; also: nearly all actives have a fitted effect of over 60% in size
Target sequence (P16066 whole entry, looked up): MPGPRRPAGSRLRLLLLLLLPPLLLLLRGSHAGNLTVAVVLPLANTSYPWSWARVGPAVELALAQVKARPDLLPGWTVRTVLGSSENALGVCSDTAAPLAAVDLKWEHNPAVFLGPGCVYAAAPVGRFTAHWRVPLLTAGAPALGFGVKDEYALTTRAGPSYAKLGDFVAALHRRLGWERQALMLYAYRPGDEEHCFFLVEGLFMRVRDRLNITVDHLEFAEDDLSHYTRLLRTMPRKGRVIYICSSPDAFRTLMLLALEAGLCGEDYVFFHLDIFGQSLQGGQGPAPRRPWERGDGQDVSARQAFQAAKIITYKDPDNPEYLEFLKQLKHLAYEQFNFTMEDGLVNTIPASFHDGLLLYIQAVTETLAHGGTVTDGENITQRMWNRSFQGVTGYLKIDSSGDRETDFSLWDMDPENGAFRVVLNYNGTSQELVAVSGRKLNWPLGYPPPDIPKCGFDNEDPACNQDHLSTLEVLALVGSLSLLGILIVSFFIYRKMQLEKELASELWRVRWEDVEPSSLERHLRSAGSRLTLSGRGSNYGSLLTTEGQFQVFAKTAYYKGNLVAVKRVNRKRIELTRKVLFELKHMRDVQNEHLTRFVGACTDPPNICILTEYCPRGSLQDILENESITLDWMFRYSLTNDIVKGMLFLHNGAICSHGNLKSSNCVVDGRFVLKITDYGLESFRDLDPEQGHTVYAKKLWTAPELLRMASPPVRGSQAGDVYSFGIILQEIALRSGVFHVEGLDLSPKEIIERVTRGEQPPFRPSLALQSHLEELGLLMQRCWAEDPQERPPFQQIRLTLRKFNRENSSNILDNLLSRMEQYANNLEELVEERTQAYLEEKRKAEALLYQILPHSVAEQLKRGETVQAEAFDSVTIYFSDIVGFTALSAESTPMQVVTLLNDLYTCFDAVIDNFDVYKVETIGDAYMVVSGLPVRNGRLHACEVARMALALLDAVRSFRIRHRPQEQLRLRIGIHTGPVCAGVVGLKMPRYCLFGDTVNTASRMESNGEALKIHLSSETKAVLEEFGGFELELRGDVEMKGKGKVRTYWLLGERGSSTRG
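HEK293 cells stably expressing human Npr1 and cGMP GloSensor pGS-40F, loaded 2 h with 2% GloSensor reagent, given compound 30 min at room temperature. Luminescence read before and 20 min after 0.1 nM hNppA.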
Luciferase inh: Firefly luciferase inhibition profiling of diverse chemical library using quantitative high-throughput screening. Potency, µM (highest dose often 115 µM), hits mostly inhibitors. AID 1347043, 2019. purified P. pyralis luciferase, luminescence, biochemical. hit rate 2.5% among 76,000. Luciferin 4-monooxygenase (Photinus pyralis), P08659; also: nearly all actives have a fitted effect of over 65% in size
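Inhibitors were tested against purified firefly luciferase in a biochemical, low-substrate format (both substrates at 10uM) and luminescence measured with a CCD imager.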
Large screens that a line does not name were inactive. Shown are actives, neighbours in structure and some others; about 10% of the full set was active somewhere. Unless noted, calls follow the shape of the dose curve; as a rule, active = well fitted curve in the direction sought with a large enough effect; inconclusive = small, poorly fitted or top-dose-only effect, or another doubt; inactive = no such curve, though single readings can be large; an effect the other way counts as inactive or inconclusive.

COc1ccccc1-c1cccc(C(=O)N2CCC[C@H]2C(=O)N2CCN(C(C)=O)CC2)c1	none (no result: NPR1 antag, Luciferase inh)
O=C(Nc1ccc(Cl)cc1)N1CCCC(c2nn(-c3ccccn3)c(=O)[nH]2)C1 (stereo not given)	HEK293 tox 40µM, 3T3 cytotox 35µM (no result: NPR1 antag, Luciferase inh)
COCC(=O)NCCNC(=O)c1cccc(-c2cc(F)ccc2OC)c1	none (no result: NPR1 antag, Luciferase inh)
CC(=O)NC[C@H]1CCN(S(=O)(=O)c2ccc(F)c(Cl)c2)C[C@H]1N(C)C	none
Cn1cc(-c2cnc3[nH]cc(CC(=O)Nc4cccc(F)c4)c3c2)cn1	HEK293 tox 45µM, 3T3 cytotox inconclusive
CN(C)CCOCC1(C)COc2ccc(C(=O)Nc3cccc(N(C)C)c3)cc2N1 (stereo not given)	HEK293 tox inconclusive, 3T3 cytotox inconclusive, Luciferase inh inconclusive
CCN1C(=O)CN(C(=O)c2cccs2)CC12CCOCC2	none (no result: NPR1 antag, Luciferase inh)
c1cncc(Nc2cc3c(cn2)CN(Cc2c[nH]c4ccccc24)CCN3)c1	HEK293 tox 112µM, 3T3 cytotox inconclusive, Luciferase inh inconclusive
O=C(Cc1c[nH]c2ncc(-c3cccnc3)cc12)Nc1ccc(C(F)(F)F)cc1	HEK293 tox inconclusive, 3T3 cytotox inconclusive, GPT2 inh inconclusive, NPR1 antag inconclusive
CCC1Oc2ccc(NC(=O)Cc3ccc(OC)cc3)cc2CN(Cc2ccc(OC)cc2)C1=O (stereo not given)	HEK293 tox inconclusive, 3T3 cytotox inconclusive, GPT2 inh inconclusive
Cc1ccccc1C(=O)N1CCN(C(=O)c2cccc(-c3ccccn3)c2)CC1	HEK293 tox inconclusive, 3T3 cytotox inconclusive (no result: NPR1 antag, Luciferase inh)
Cc1ccc(C(=O)N2CCN(c3nccc(Nc4ccccc4Cl)n3)CC2)cc1	HEK293 tox 22µM, 3T3 cytotox inconclusive (no result: NPR1 antag, Luciferase inh)
C[C@H]1[C@@H]2[C@H]3OC(=O)[C@@H](C)[C@@H]3CC[C@@]2(C)CC[C@@H]1NC(=O)c1ccccn1	HEK293 tox 100µM
Cc1ccc(C(=O)N2CCc3[nH]nc(C(=O)NCCCc4ccccc4)c3C2)cc1C	HEK293 tox inconclusive, 3T3 cytotox inconclusive (no result: NPR1 antag, Luciferase inh)
O=C(c1ccc(Cl)cc1)N1CC2(CCN(Cc3ccccn3)C2)Cc2ccccc21 (stereo not given)	HEK293 tox inconclusive, 3T3 cytotox inconclusive (no result: NPR1 antag, Luciferase inh)
Cc1ccc(C(=O)N2CCC(N3C(=O)C4(CCCCC4)C3c3ccncc3)CC2)s1 (stereo not given)	none
COc1ccc(CCC(=O)N2CCCC(c3nc(-c4ccccc4)no3)CCNC(=O)CC2)cc1 (stereo not given)	HEK293 tox 89µM, 3T3 cytotox inconclusive
Cn1ccc2c(C(=O)NCCc3cnc[nH]3)nc(-c3cccc(C(F)(F)F)c3)cc21	HEK293 tox 39.8µM, 3T3 cytotox 35.5µM
O=C(Cc1ccc(F)cc1)N1CCc2nc(-c3ccc(Cl)cc3)nc(-c3ccccc3)c2C1	HEK293 tox 35µM, 3T3 cytotox inconclusive
Cn1cc(-c2cnc3[nH]cc(CC(=O)Nc4ccccc4Cl)c3c2)cn1	3T3 cytotox inconclusive
CSc1ccc(-c2cccc(C(=O)NCCNC(=O)C(C)(C)C)c2)cc1	none (no result: NPR1 antag, Luciferase inh)
COc1cc(NC(=O)C2CCN(C(=O)c3ncn4c3COC(c3ccccc3)C4)CC2)cc(OC)c1 (stereo not given)	Luciferase inh 25µM
COc1ccccc1Cn1c(=O)c(C(=O)N2CCN(C(=O)Cc3ccc(F)cc3)CC2)nc2cccnc21	HEK293 tox inconclusive, 3T3 cytotox inconclusive (no result: NPR1 antag, Luciferase inh)
Cc1ccc([S+](=O)([O-])N2CCN(Cc3ccccc3-c3ccccc3F)CC2)cc1	HEK293 tox inconclusive, 3T3 cytotox inconclusive (no result: NPR1 antag, Luciferase inh)
Cc1cccc(NC(=O)CC2CCCN(c3cnn(CC4CC4)c(=O)c3)C2)c1 (stereo not given)	HEK293 tox inconclusive, 3T3 cytotox 25µM
O=C(c1ccccc1)N1CCC(C(=O)N2CCCC(c3nc4ccncc4[nH]3)C2)CC1 (stereo not given)	none (no result: NPR1 antag, Luciferase inh)
COc1ccc2nc(C[C@@H]3C[C@@H](C(C)C)[C@H](CNC(=O)CCC(=O)O)C=C3C)[nH]c2c1	none
CC1(COc2ccccc2)COc2ccc(C(=O)Nc3ccccc3)cc2N1 (stereo not given)	HEK293 tox 71µM, 3T3 cytotox inconclusive
O=C(NCc1cccc(Cl)c1)c1nc2cccnc2n(CCc2ccccc2)c1=O	HEK293 tox 35.5µM, 3T3 cytotox inconclusive (no result: NPR1 antag, Luciferase inh)
COc1cccc(OCC2CN(Cc3cccc(C(F)(F)F)c3)C(=O)c3c(ccnc3-c3ccc(OCC(=O)O)cc3)O2)c1OC (stereo not given)	3T3 cytotox inconclusive, Luciferase inh 45µM
CC(C)NC(=O)c1cn2cc(-c3ccccc3)sc2n1	HEK293 tox 70.8µM, 3T3 cytotox inconclusive (no result: NPR1 antag, Luciferase inh)
CCc1nc(NC(c2ccccc2)c2ccco2)c2cnn(C)c2n1 (stereo not given)	HEK293 tox 39.8µM, 3T3 cytotox inconclusive
O=C(NCc1cccs1)c1ccc2nccn2c1	Luciferase inh 40µM
Cc1nn(-c2ccc(C(F)(F)F)cc2)c(C)c1[C@@H]1C=C[C@@H](NCc2ccc(N(C)C)cc2)C1	HEK293 tox 20µM, 3T3 cytotox 11µM
COc1cccc(NC(=O)C2(C)CCc3cnc(N4CCOCC4)nc32)c1 (stereo not given)	HEK293 tox inconclusive, 3T3 cytotox inconclusive
O=C(NCc1ccc(Cl)cc1)c1ccc2nnc(-c3ccoc3)n2c1	HEK293 tox inconclusive, 3T3 cytotox inconclusive (no result: NPR1 antag, Luciferase inh)
CC(C)(O)C#Cc1ccc(C(=O)N2CC(=O)N(C3CCCCC3)CC(OCc3cccnc3)C2)o1 (stereo not given)	none
COc1ccc(NC(=O)Cc2c[nH]c3ncc(-c4ccccc4)cc23)cc1	3T3 cytotox inconclusive
CC(=O)Nc1ccc(CNC[C@H]2COCc3nc4c(C)cccc4n32)cc1	HEK293 tox inconclusive, NPR1 antag inconclusive
c1ccc(C2(c3ccccc3)CCCN(Cc3cscn3)C2)cc1	HEK293 tox 39.8µM, 3T3 cytotox inconclusive
CN(C)c1ccc(C(=O)N2CCCC(n3cc(-c4nc(-c5ccccc5)no4)nn3)C2)cc1 (stereo not given)	HEK293 tox inconclusive, 3T3 cytotox inconclusive, NPR1 antag inconclusive, Luciferase inh inconclusive
CCN(Cc1cccnc1)C(=O)c1cc(-c2cnn(CC)c2)nc2cc(C)ccc12	3T3 cytotox 6.3µM, Luciferase inh inconclusive
O=C(c1ccc(F)cc1)N1Cc2[nH]cnc2C[C@H]1c1nc(-c2ccc(Cl)cc2)no1	HEK293 tox inconclusive, 3T3 cytotox inconclusive
COc1ccccc1CCC(=O)N1CCN(c2cc(-c3ccccc3)[nH]n2)CC1	HEK293 tox inconclusive, 3T3 cytotox inconclusive
Cc1cccc(C(=O)N2CCCN(c3cc(-c4ccc(Cl)cc4)[nH]n3)CC2)c1	HEK293 tox inconclusive, 3T3 cytotox inconclusive
